System: LEGO organoid PT (PTEN-/-; TP53-/-)
Experiment: bioluminescence (viable cell) signal fold change after vs before treatment, normalised to DMSO (ratio); higher = more tumour cell growth / less inhibition
Settings: 10 µM; treatment time 6 days
Method: (§1)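 Luc2-labelled iPSC-derived glioblastoma-like organoids (LEGOs, genotypes PT = PTEN-/-;TP53-/-, PTCC = plus CDKN2A/B-/-, PTN = plus NF1-/-) were treated with 10 uM drug for 6 days (applied every other day) at 37 C. Bioluminescence imaging was done before treatment and 2 days after the last dose. BLI signals were normalised to the DMSO control on the same day and then to the pre-treatment signal (N=3).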

First: N[C@@H]1CONC1=O [D-Cycloserine]
Second: Nc1cccc2c1C(=O)N(C1CCC(=O)NC1=O)C2=O (stereo not drawn) [Pomalidomide]
The bioluminescence of the first is lower: 1.3 for the first, 1.5 for the second.

Compared with `COc1c(N2CCNC(C)C2)c(F)cc2c(=O)c(C(=O)O)cn(C3CC3)c12` (stereo not drawn) [Gatifloxacin], `CC1COc2c(N3CCN(C)CC3)c(F)cc3c(=O)c(C(=O)O)cn1c23` (stereo not drawn) [Ofloxacin] is lower in bioluminescence: 1.66 for the first, 1.08 for the second.

Compared with `O=C(NC1CCN(CCCCC2(C(=O)NCC(F)(F)F)c3ccccc3-c3ccccc32)CC1)c1ccccc1-c1ccc(C(F)(F)F)cc1` [Lomitapide], `C=CC(=O)N1CCC[C@@H](n2nc(-c3ccc(Oc4ccccc4)cc3)c3c(N)ncnc32)C1` [Ibrutinib] is higher in bioluminescence: 0.0143 for the first, 0.73 for the second.

First: NS(=O)(=O)c1cc2c(cc1Cl)N=CNS2(=O)=O [Chlorothiazide]
Second: Cc1ccc(Nc2nccc(N(C)c3ccc4c(C)n(C)nc4c3)n2)cc1S(N)(=O)=O.Cl [Pazopanib HCl]
The bioluminescence of the first is higher: 0.96 for the first, 0.626 for the second.

Going from `CO[C@H]1C[C@@H]2CC[C@@H](C)[C@@](O)(O2)C(=O)C(=O)N2CCCC[C@H]2C(=O)O[C@H]([C@H](C)C[C@@H]2CC[C@@H](OC(=O)C(C)(CO)CO)[C@H](OC)C2)CC(=O)[C@H](C)/C=C(\C)[C@@H](O)[C@@H](OC)C(=O)[C@H](C)C[C@H](C)/C=C/C=C/C=C/1C` [Temsirolimus] to `CCc1cc(/C(C)=N/OCc2ccc(C3CCCCC3)c(C(F)(F)F)c2)ccc1CN1CC(C(=O)O)C1` [Siponimod], the bioluminescence falls from 1.26 to 0.646.

First: Cc1ccccc1C(OCCN(C)C)c1ccccc1.Cl (stereo not drawn) [Orphenadrine hydrochloride]
Second: Cl.CN(C)CC\C=C1\c2ccccc2CCc2ccccc12 [Amitriptyline hydrochloride]
The bioluminescence of the first is lower: 1.02 for the first, 1.32 for the second.

Compared with `C#CCN[C@@H]1CCc2ccccc21` [Rasagiline], `CCC(=O)NCC[C@@H]1CCc2ccc3c(c21)CCO3` [Ramelteon] is lower in bioluminescence: 2.76 for the first, 0.961 for the second.

First: CC1(C)S[C@@H]2[C@H](NC(=O)[C@H](N)c3ccc(O)cc3)C(=O)N2[C@H]1C(=O)O.O.O.O [Amoxicillin trihydrate]
Second: CC(C)Cc1ccc(C(C)C(=O)O)cc1 (stereo not drawn) [Ibuprofen]
The bioluminescence of the first is lower: 1.03 for the first, 1.56 for the second.

First: CSCC[C@@H](N)C(=O)O [Methionine]
Second: N[C@H](C(=O)O)[C@H](O)c1ccc(O)c(O)c1 [Droxidopa]
The bioluminescence of the first is higher: 1.1 for the first, 1.08 for the second.

Going from `C/C(O)=C(\C#N)C(=O)Nc1ccc(C(F)(F)F)cc1` [Teriflunomide] to `CC(=O)Oc1ccccc1C(=O)O` [Aspirin], the bioluminescence falls from 1.68 to 0.997.

Going from `CC(C)c1c(C(=O)Nc2ccccc2)c(-c2ccccc2)c(-c2ccc(F)cc2)n1CC[C@@H](O)C[C@@H](O)CC(=O)[O-].CC(C)c1c(C(=O)Nc2ccccc2)c(-c2ccccc2)c(-c2ccc(F)cc2)n1CC[C@@H](O)C[C@@H](O)CC(=O)[O-].[Ca+2]` [Atorvastatin Calcium] to `CN(C/C=C/c1ccccc1)Cc1cccc2ccccc12.Cl` [Naftifine hydrochloride], the bioluminescence falls from 1.09 to 0.607.

Compared with `Cl.Cl.OCCOCCN1CCN(C(c2ccccc2)c2ccc(Cl)cc2)CC1` (stereo not drawn) [Hydroxyzine dihydrochloride], `CN1CCN(C2=Nc3cc(Cl)ccc3Nc3ccccc32)CC1` [Clozapine] is lower in bioluminescence: 1.29 for the first, 1.13 for the second.

Compared with `CC(C)NCC(O)COc1ccc(CC(N)=O)cc1` (stereo not drawn) [Atenolol], `C[C@H](C(=O)O)c1cccc(C(=O)c2ccccc2)c1` [(S)-(+)-Ketoprofen] is lower in bioluminescence: 1.39 for the first, 0.793 for the second.

Compared with `CCCc1nc(C)c2c(=O)[nH]c(-c3cc(S(=O)(=O)N4CCN(CC)CC4)ccc3OCC)nn12` [Vardenafil], `Cc1nc(Nc2ncc(C(=O)Nc3c(C)cccc3Cl)s2)cc(N2CCN(CCO)CC2)n1` [Dasatinib] is lower in bioluminescence: 1.36 for the first, 0.748 for the second.

Compared with `COc1cc(C(C)=O)ccc1OCCCN1CCC(c2noc3cc(F)ccc23)CC1` [Iloperidone], `CN1[C@@H]2CC[C@H]1C[C@@H](OC(c1ccccc1)c1ccccc1)C2.CS(=O)(=O)O` [Benztropine mesylate] is lower in bioluminescence: 1.45 for the first, 1.14 for the second.

Compared with `CCc1cc(C(N)=S)ccn1` [Ethinamide], `Oc1c(I)cc(Cl)c2cccnc12` [Clioquinol] is lower in bioluminescence: 2.05 for the first, 0.859 for the second.

`CO/N=C(\C(=O)N[C@@H]1C(=O)N2C(C(=O)[O-])=C(CSc3nc(=O)c([O-])nn3C)CS[C@H]12)c1csc(N)n1.CO/N=C(\C(=O)N[C@@H]1C(=O)N2C(C(=O)[O-])=C(CSc3nc(=O)c([O-])nn3C)CS[C@H]12)c1csc(N)n1.O.O.O.O.O.O.O.[Na+].[Na+].[Na+].[Na+]` [Ceftriaxone sodium] was tested, and the bioluminescence was 0.964.

System: LEGO organoid PTCC (PTEN-/-; TP53-/-; CDKN2A-/-; CDKN2B-/-)
Experiment: as above
Settings: 10 µM; treatment time 6 days
Method: as §1

Compared with `N[C@@H]1CONC1=O` [D-Cycloserine], `Nc1cccc2c1C(=O)N(C1CCC(=O)NC1=O)C2=O` (stereo not drawn) [Pomalidomide] is higher in bioluminescence: 1.11 for the first, 2.56 for the second.

First: COc1c(N2CCNC(C)C2)c(F)cc2c(=O)c(C(=O)O)cn(C3CC3)c12 (stereo not drawn) [Gatifloxacin]
Second: CC1COc2c(N3CCN(C)CC3)c(F)cc3c(=O)c(C(=O)O)cn1c23 (stereo not drawn) [Ofloxacin]
The bioluminescence of the first is lower: 0.933 for the first, 2.88 for the second.

Compared with `O=C(NC1CCN(CCCCC2(C(=O)NCC(F)(F)F)c3ccccc3-c3ccccc32)CC1)c1ccccc1-c1ccc(C(F)(F)F)cc1` [Lomitapide], `O=C(CCCN1CCC(O)(c2ccc(Cl)cc2)CC1)c1ccc(F)cc1` [Haloperidol] is higher in bioluminescence: 0.124 for the first, 0.956 for the second.

Going from `NS(=O)(=O)c1cc2c(cc1Cl)N=CNS2(=O)=O` [Chlorothiazide] to `Cc1ccc(Nc2nccc(N(C)c3ccc4c(C)n(C)nc4c3)n2)cc1S(N)(=O)=O.Cl` [Pazopanib HCl], the bioluminescence falls from 1.63 to 1.41.

Going from `CO[C@H]1C[C@@H]2CC[C@@H](C)[C@@](O)(O2)C(=O)C(=O)N2CCCC[C@H]2C(=O)O[C@H]([C@H](C)C[C@@H]2CC[C@@H](OC(=O)C(C)(CO)CO)[C@H](OC)C2)CC(=O)[C@H](C)/C=C(\C)[C@@H](O)[C@@H](OC)C(=O)[C@H](C)C[C@H](C)/C=C/C=C/C=C/1C` [Temsirolimus] to `CCc1cc(/C(C)=N/OCc2ccc(C3CCCCC3)c(C(F)(F)F)c2)ccc1CN1CC(C(=O)O)C1` [Siponimod], the bioluminescence rises from 0.978 to 2.91.

First: Cc1ccccc1C(OCCN(C)C)c1ccccc1.Cl (stereo not drawn) [Orphenadrine hydrochloride]
Second: Cl.CN(C)CC\C=C1\c2ccccc2CCc2ccccc12 [Amitriptyline hydrochloride]
The bioluminescence of the first is higher: 1.18 for the first, 0.794 for the second.

First: C#CCN[C@@H]1CCc2ccccc21 [Rasagiline]
Second: CCC(=O)NCC[C@@H]1CCc2ccc3c(c21)CCO3 [Ramelteon]
The bioluminescence of the first is lower: 1.19 for the first, 1.56 for the second.

Compared with `CC1(C)S[C@@H]2[C@H](NC(=O)[C@H](N)c3ccc(O)cc3)C(=O)N2[C@H]1C(=O)O.O.O.O` [Amoxicillin trihydrate], `CC(C)Cc1ccc(C(C)C(=O)O)cc1` (stereo not drawn) [Ibuprofen] is lower in bioluminescence: 2.36 for the first, 0.624 for the second.

Compared with `CSCC[C@@H](N)C(=O)O` [Methionine], `N[C@H](C(=O)O)[C@H](O)c1ccc(O)c(O)c1` [Droxidopa] is higher in bioluminescence: 0.816 for the first, 2.59 for the second.

Going from `C/C(O)=C(\C#N)C(=O)Nc1ccc(C(F)(F)F)cc1` [Teriflunomide] to `CC(=O)Oc1ccccc1C(=O)O` [Aspirin], the bioluminescence rises from 0.469 to 0.785.

Going from `CC(C)c1c(C(=O)Nc2ccccc2)c(-c2ccccc2)c(-c2ccc(F)cc2)n1CC[C@@H](O)C[C@@H](O)CC(=O)[O-].CC(C)c1c(C(=O)Nc2ccccc2)c(-c2ccccc2)c(-c2ccc(F)cc2)n1CC[C@@H](O)C[C@@H](O)CC(=O)[O-].[Ca+2]` [Atorvastatin Calcium] to `CN(C/C=C/c1ccccc1)Cc1cccc2ccccc12.Cl` [Naftifine hydrochloride], the bioluminescence rises from 0.222 to 1.3.

First: Cl.Cl.OCCOCCN1CCN(C(c2ccccc2)c2ccc(Cl)cc2)CC1 (stereo not drawn) [Hydroxyzine dihydrochloride]
Second: CCc1nn(CCCN2CCN(c3cccc(Cl)c3)CC2)c(=O)n1CCOc1ccccc1.Cl [Nefazodone hydrochloride]
The bioluminescence of the first is lower: 0.859 for the first, 1.12 for the second.

Going from `COc1cc2ncnc(Nc3ccc(F)c(Cl)c3)c2cc1OCCCN1CCOCC1` [Gefitinib] to `COc1cc(C(C)=O)ccc1OCCCN1CCC(c2noc3cc(F)ccc23)CC1` [Iloperidone], the bioluminescence falls from 1.22 to 1.06.

Going from `CC(C)NCC(O)COc1ccc(CC(N)=O)cc1` (stereo not drawn) [Atenolol] to `C[C@H](C(=O)O)c1cccc(C(=O)c2ccccc2)c1` [(S)-(+)-Ketoprofen], the bioluminescence rises from 0.484 to 1.1.

First: CCCc1nc(C)c2c(=O)[nH]c(-c3cc(S(=O)(=O)N4CCN(CC)CC4)ccc3OCC)nn12 [Vardenafil]
Second: Cc1nc(Nc2ncc(C(=O)Nc3c(C)cccc3Cl)s2)cc(N2CCN(CCO)CC2)n1 [Dasatinib]
The bioluminescence of the first is higher: 1.16 for the first, 0.977 for the second.

First: C=CC(=O)N1CCC[C@@H](n2nc(-c3ccc(Oc4ccccc4)cc3)c3c(N)ncnc32)C1 [Ibrutinib]
Second: CN1CCN(C2=Nc3cc(Cl)ccc3Nc3ccccc32)CC1 [Clozapine]
The bioluminescence of the first is higher: 1.87 for the first, 0.388 for the second.

First: CCc1cc(C(N)=S)ccn1 [Ethinamide]
Second: Oc1c(I)cc(Cl)c2cccnc12 [Clioquinol]
The bioluminescence of the first is lower: 0.707 for the first, 1.47 for the second.

`CO/N=C(\C(=O)N[C@@H]1C(=O)N2C(C(=O)[O-])=C(CSc3nc(=O)c([O-])nn3C)CS[C@H]12)c1csc(N)n1.CO/N=C(\C(=O)N[C@@H]1C(=O)N2C(C(=O)[O-])=C(CSc3nc(=O)c([O-])nn3C)CS[C@H]12)c1csc(N)n1.O.O.O.O.O.O.O.[Na+].[Na+].[Na+].[Na+]` [Ceftriaxone sodium] showed a bioluminescence of 1.62.

Reference: the supplement of paper PMC10811239
